D3 antag – qHTS of D3 Dopamine Receptor Antagonist: qHTS; D3R cells, DiscoveRx beta-arrestin luminescence, antagonist mode; active compounds read low; max response, negative = inhibition, %; D(3) dopamine receptor (Homo sapiens), P35462; actives 2.5% (n = 360,000); in the data active = max response below about -50%; inconclusive = no clear call, values can overlap the other calls
Target sequence (P35462 whole entry, looked up): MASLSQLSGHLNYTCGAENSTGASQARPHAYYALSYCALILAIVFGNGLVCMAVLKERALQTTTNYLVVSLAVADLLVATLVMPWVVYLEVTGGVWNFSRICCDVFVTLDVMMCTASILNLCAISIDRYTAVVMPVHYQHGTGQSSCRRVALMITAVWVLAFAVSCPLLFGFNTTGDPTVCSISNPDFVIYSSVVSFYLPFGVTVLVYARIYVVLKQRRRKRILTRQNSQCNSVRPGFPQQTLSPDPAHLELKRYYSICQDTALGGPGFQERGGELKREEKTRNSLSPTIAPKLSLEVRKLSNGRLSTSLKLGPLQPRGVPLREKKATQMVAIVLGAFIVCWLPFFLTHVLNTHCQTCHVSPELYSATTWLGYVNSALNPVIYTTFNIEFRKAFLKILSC
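Cells plated overnight at 1500 cells/well, then exposed to library compounds with dopamine controls for 90 minutes at 37 degrees C. DiscoveRx reagent added for 30–60 minutes at room temperature; luminescence read, quantitative HTS format.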
ATXN viability – Viability Counterscreen for Primary qHTS for Inhibitors of ATXN expression; S2 cells (HEK-293 line with an ATXN2-luciferase reporter) viability, CellTiter-Fluor protease fluorescence, 24 h; Potency, µM (titrated, usually from 56.7 µM), hits mostly cytotoxic; actives 0.49% (n = 400,000); also: nearly all actives have a fitted effect of over 40% in size
TGFb inhibitor – qHTS for Inhibitors of TGF-b | actives 1.2% (n = 410,000) | HepG2 CAGA-GFP TGF-b/SMAD3 reporter, GFP fluorescence, 18 h; TGF-beta stimulated, 500 pg/mL final | AID 588855, 2011 | Potency, µM (highest dose often 46.1 µM), most hits filed as inhibitors; also: nearly all actives have a fitted effect of over 65% in size
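TGF-beta reporter screen: HEPG2 CAGA-GFP, 1% FBS, 500 pg/mL TGF-beta final, 18 h; per-cell GFP summed per well; curves fitted and categorized by class.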
HepG2 viability – qHTS for Inhibitors of TGF-b: Cytotox Counterscreen. actives 0.76% (n = 410,000). HepG2 CAGA-GFP viability, ATP luminescence, 18 h. Potency, µM (titrated, usually from 46.1 µM), usual class: cytotoxic. AID 588856, 2011
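HepG2 CAGA-GFP cells (1000/well, DMEM with 1% FBS) received compound, then TGF-beta at 500 pg/mL final, and were incubated 18 hours at 37 degrees C. Viability was read by CellTiter-Glo luminescence. Media-only wells were set as complete cell-killing and DMSO as no toxicity.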
ATXN2 expr inh – Primary qHTS for Inhibitors of ATXN expression; Potency, µM (doses to about 57 µM), most hits filed as inhibitors; HEK-293 ATXN2-luciferase reporter, luminescence, 24 h; actives 0.72% (n = 360,000); also: nearly all actives have a fitted effect of over 55% in size
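qHTS (up to 57 uM final) was run with 24 h compound exposure of reporter cells at 37 °C. Each well was multiplexed: SteadyGlo luminescence measured ATXN2-luciferase expression after a fluorogenic Gly-Phe-AFC viability readout (25 uM final).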
DRD3 agonist – qHTS of D3 Dopamine Receptor Agonist: qHTS; D(3) dopamine receptor (Homo sapiens), P35462; D3R DiscoveRx beta-arrestin cells, luminescence, 90 min; max activation, %; actives 0.58% (n = 410,000); AID 652048, 2013; in the data active = max activation above about 30%
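Cells at 1500/well, incubated overnight, then treated with pinned compounds (dopamine as control) for 90 min at 37 degrees C. DiscoveRx reagent added for 30 - 60 minutes at room temperature; luminescence read.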
A number is an active result; 0 = inactive; ? = inconclusive; - = no result given. Shown are actives, neighbours in structure and some others; about 4.8% of the full set was active somewhere. Unless noted, calls follow the shape of the dose curve; as a rule, active = well fitted curve in the direction sought with a large enough effect; inconclusive = small, poorly fitted or top-dose-only effect, or another doubt; inactive = no such curve, though single readings can be large; an effect the other way counts as inactive or inconclusive.

SMILES	D3 antag	ATXN viability	TGFb inhibitor	HepG2 viability	ATXN2 expr inh	DRD3 agonist
CNC(CC(=O)c1ccc([N+](=O)[O-])cc1)C(Cl)(Cl)Cl (configuration not stated)	0	28µM	3.2µM	10µM	25µM	0
CCN(CC)C(=O)c1c(-c2ccccc2)c(-c2ccccc2)nn(C)c1=O	-	-	?	0	-	0
O=c1c2ccccc2nc2n1CC/C2=C/N1CCN(c2cccc(C(F)(F)F)c2)CC1	-91	0	0	0	0	0
CC1CCc2c(sc(NC(=O)c3ccc(Cn4cc([N+](=O)[O-])cn4)o3)c2C#N)C1 (configuration not stated)	-69.0	0	0	0	0	0
COc1ccc(-c2cc(C(F)(F)F)nc(SCCC(=O)Nc3ccc(O)cc3)n2)cc1	-	?	?	0	0	0
Nc1cccc2cccnc12	-	-	0	0	-	-
COc1ccc(-c2cc(C(=O)Nc3c(C)nn(Cc4ccc(F)cc4)c3C)no2)cc1OC	-	0	0	0	0	0
CCOc1ccc(-c2csc(/C(C#N)=C\c3ccc(O)c([N+](=O)[O-])c3)n2)cc1	0	-	5.01µM	0	?	0
COc1ccccc1C(=O)NC1(C(F)(F)F)C(=O)Nc2c1c(=O)[nH]c(=O)n2-c1ccccc1 (configuration not stated)	-	0	0	0	0	0
CCN1C(=O)/C(=C/N(C(C)=O)c2ccccc2)N(c2ccccc2)C1=S	-80.9	?	0	0	?	0
CCN1C(=NCc2cccc(Cl)c2)N[C@@H](c2cccc(C(F)(F)F)c2)C(C(=O)OC)=C1C	-	-	14µM	0	-	-
CCOC(=O)N1CCN(c2cc(NCCC(=O)O)c3c4c(onc24)-c2ccccc2C3=O)CC1	-76.8	?	0	0	0	0
Cc1cccc(C)c1-n1ncc(C(=O)Nc2ccc3c(c2)OCCO3)c1C1CCN(C(=O)OC(C)(C)C)CC1	-	0	0	0	0	0
Cc1ccc(NC(=O)C2CCN(C(=O)c3cnn(-c4ccccc4)c3-n3cccc3)CC2)cc1	-	0	11µM	0	0	0
Cc1n[nH]c(C)c1CCc1nc2c3ccccc3nc(SCC(=O)Nc3ccc(F)cc3)n2n1	-	?	?	13µM	?	0
CCN(CC)CCCNC(=O)C1CCN(S(C)(=O)=O)CC1	-	-	0	0	-	0
CN(Cc1ccc(C(C)(C)C)cc1)Cc1cccc2ccccc12	-	0	-	-	0	0
CS(=O)(=O)Nc1ccc(-c2nc3ccccc3s2)cc1	-	0	?	0	0	0
CCCn1c(C(C)Nc2nc(-c3cccc(Br)c3)cs2)nc2ccccc21 (configuration not stated)	0	?	0	0	0	31
O=C1C(=O)c2ccccc2C(O)=C1c1ccccc1F	-72.5	?	0	0	0	0
CC(NCc1ccc(N(C)C)cc1)C1CC2CCC1C2 (configuration not stated)	-70.3	0	0	0	0	0
CN(C)c1ccc(/C=C/N2C=CCc3c2ccc2ccccc32)cc1	-	-	7.1µM	0	-	-
C/C(=N/Nc1ccc([N+](=O)[O-])cc1)c1ccc(C)cc1C	?	?	3.5µM	0	0	0
CCN(CC)CCOC(=O)c1ccc(NC(=O)CCCN2C(=O)/C(=C/c3cccs3)SC2=S)cc1	-74	?	?	0	?	0
COc1ccc(CCNCC(=O)Nc2ccc(C)c(S(=O)(=O)N(C)C)c2)cc1	-52	0	0	0	0	0
SMILES	D3 antag	ATXN viability	TGFb inhibitor	HepG2 viability	ATXN2 expr inh	DRD3 agonist
CCOc1ccccc1NC(=O)C(C)N(c1ccccc1)S(C)(=O)=O (configuration not stated)	-	0	0	0	0	37.1
O=C(C[n+]1cccc2cccc(O)c21)c1ccc(F)cc1	-	-	0	0	-	-
O=[N+]([O-])c1ccc(OCCCCN2CCCCC2)cc1	-58	0	0	0	0	0
COc1ccccc1C1NC=C([N+](=O)[O-])C=C1[N+](=O)[O-] (configuration not stated)	-62	?	0	0	0	0
CC(=O)NCCOc1cccc2ccccc12	0	0	0	0	0	0
CCn1c(CNC(=O)c2ccc(OC)cc2)nnc1SCC(=O)Nc1ccc(OC)cc1	-	0	0	0	0	0
CCN(CC)S(=O)(=O)c1ccc(S(=O)(=O)Nc2ccc3c(c2)oc2ccccc23)cc1	-58.5	0	?	0	0	0
CN(C)c1ccc(/C=C/c2ccnc3ccccc23)cc1Br	-	-	?	0	-	-
COc1ccc(-c2c(C)nc3c(-c4ccccn4)cnn3c2N)cc1	0	0	11µM	0	0	0
O=C(NNc1nc2ccc(Cl)cc2s1)c1cc(-c2cccs2)nc2ccccc12	0	?	8.9µM	0	32µM	42
c1ccc(CNc2c3ccccc3nc3ccccc23)cc1	0	0	?	0	-	0
COc1ccc2c(Sc3ccccc3)c(C(=O)N3CCC(C)CC3)[nH]c2c1	-	-	14.1µM	0	?	0
O=C(NCc1ccco1)c1ccc2c(c1)N(Cc1ccc(F)cc1)C(=O)c1ccccc1S2=O (configuration not stated)	-	0	0	0	0	0
Cc1ccc(NCc2nnc(SCCN3CCCCC3)n2CC2CCCO2)c(C)c1 (configuration not stated)	-54	0	0	0	0	0
Cc1ccc(C)c(NC(=O)C(Cc2ccccc2)N2Cc3ccccc3C2=O)c1 (configuration not stated)	-	-	?	0	-	0
